# Tested on: Caenorhabditis elegans L1 (N2)
# Experiment: survival and reproduction score of C. elegans L1 (0: 0-10 living worms, 1: 11-20, 2: 21-50, 3: >50, 4: overgrown) (score 0-4); higher = more worms, less nematicidal, active = 1 or less; extreme values may be limits of the assay
# Settings: 60 µM; 6 days; temperature: 20 °C
# In short: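 In liquid NGM with E. coli HB101, approximately 20 synchronized C. elegans N2 L1s per 96-well well were exposed to compound at 60 µM final (0.6% v/v DMSO) for 6 days at 20 °C with shaking at 200 rpm in sealed plates. Survival and reproduction were judged under a dissection microscope as an ordinal rating of living worms per well. Ratings went from 0 (0–10 worms) to 4 (overgrown, starved) and were averaged over two biological replicates.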
row,Structure (SMILES),survival and reproduction score
1,CC(=O)Nc1ccc(-c2nnc(SCc3ccccc3)o2)cc1,4 (inactive)
2,CCn1c(SCc2nnc(-c3ccccc3)o2)nnc1-c1ccco1,4 (inactive)
3,O=C(CSc1nnc(-c2ccccc2Cl)o1)Nc1nccs1,4 (inactive)
4,CNC(=O)c1ccccc1-c1nc(-c2ccc(Cl)cc2)no1,4 (inactive)
5,Cc1ccc(-c2nc(-c3cccnc3)no2)cc1Cl,0 (active)
6,Cc1ccc(-c2nc(-c3ccccn3)no2)cc1C,3.5 (inactive)
7,Cc1ccc(-c2nc(-c3ccccc3)no2)cc1Cl,3 (inactive)
8,Cc1cc(OCc2nc(-c3cccnc3)no2)ccc1Cl,4 (inactive)
9,CC(C)(C)C(=O)Nc1ccccc1-c1nc(-c2ccncc2)no1,4 (inactive)
10,Brc1ccc(CSc2nnc(-c3cccnc3)o2)cc1,4 (inactive)
11,O=C(CSc1nnc(-c2ccco2)o1)Nc1ccc(Br)cc1,4 (inactive)
12,CN(C)c1ccc(-c2nnc(SCc3ccccc3)o2)cc1,4 (inactive)
13,CC(C)Oc1ccc(-c2nc(-c3ccncc3)no2)cc1,0 (active)
14,Cc1ccccc1-c1nc(-c2ccc3c(c2)OCO3)no1,2.5 (inactive)
15,CCc1ccc(NC(=O)CSc2nnc(-c3ccco3)o2)cc1,4 (inactive)
16,Clc1cccc(OCc2nc(-c3cccs3)no2)c1,0 (active)
17,CC(=O)Nc1c(C)ccc(CNC(=O)CSc2nnc(-c3ccc(C(C)(C)C)cc3)o2)c1C,4 (inactive)
18,CCOc1ccccc1-c1nc(-c2ccc(Cl)cc2)no1,4 (inactive)
19,Cc1cc(Br)ccc1OCc1nc(-c2ccncc2)no1,4 (inactive)
20,COc1ccc(-c2noc(CSc3nc(C)cc(C)n3)n2)cc1,4 (inactive)

row,Structure (SMILES),survival and reproduction score
1,Cc1cccc(-c2noc(COc3ccc(Cl)cc3C)n2)c1,4 (inactive)
2,c1cncc(-c2noc(-c3cccc4ccccc34)n2)c1,4 (inactive)
3,CC(Sc1nnc(-c2ccccc2)o1)C(=O)Nc1nccs1 (centres undefined),4 (inactive)
4,CC(C)(C)c1ccc(OCc2nc(-c3ccccc3)no2)cc1,4 (inactive)
5,Cc1ccc(-c2noc(-c3ccco3)n2)s1,0 (active)
6,COc1ccc(-c2nnc(SCC(=O)Nc3ccc(Cl)cc3Cl)o2)cc1,2 (inactive)
7,COc1ccc(Cl)cc1NC(=O)CSc1nnc(-c2ccncc2)o1,4 (inactive)
8,Cc1ccccc1OCc1nc(-c2cccs2)no1,1 (active)
9,COc1cccc(-c2noc(-c3ccc(Cl)cc3)n2)c1,3 (inactive)
10,CCCCSc1nnc(-c2ccc(Br)cc2)o1,0 (active)
11,N#Cc1ccccc1NC(=O)CSc1nnc(-c2ccccc2)o1,4 (inactive)
12,COc1cccc(-c2noc(-c3cccc(F)c3)n2)c1,4 (inactive)
13,Cc1ccc(OCc2nc(-c3ccncc3)no2)cc1C,4 (inactive)
14,Fc1ccc(OCc2nc(-c3ccc(Cl)cc3)no2)cc1,4 (inactive)
15,COc1ccccc1-c1nnc(SCC(=O)Nc2ccc(F)cc2)o1,4 (inactive)
16,Cc1ccc(-c2noc(COc3ccc(Cl)cc3)n2)cc1,4 (inactive)
17,CCCc1ccc(-c2nc(-c3ccc(F)cc3)no2)cc1,1.5 (inactive)
18,CCn1c(SCc2nc(-c3cccs3)no2)nnc1-c1ccco1,2 (inactive)
19,COc1ccc(Cl)cc1-c1noc(-c2ccc(Cl)cc2)n1,4 (inactive)

# Reference: the supplement of paper PMC11219838
